From PubChem BioAssay
Potency and affinity values are given separately. Calls of active or inactive are those of the source.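 The calls were made as follows, unless noted: active = fitted dose curve reaches 40% lysis signal rise at or below the highest valid concentration tested for that sample; inconclusive = flat fit between 30% and 70%, or poor curve fit; inactive = signal falls, stays flat within 30%, or no crossing.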

Tests used:
[1] = inducers of Cryptococcus neoformans cell lysis, dose response, AK release luminescence, cherry-picks (AID 687000);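 also: luminescent detection of adenylate kinase leaking from lysed yeast; 0% = median neutral control signal and 100% = double that signal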
[2] = HepG2 cell cytotoxicity, dose response, cytotoxicity control, cherry-picks, set 2 (AID 687002;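 active = a dose-response fit showing signal loss, with half-maximal concentration no higher than twice the top tested dose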)
[3] = HeLa cell cytotoxicity, dose response, cytotoxicity control, ATP luminescence, cherry-pick samples (AID 687004;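 active = a fitted half-maximal concentration no higher than twice the top valid tested dose, with signal falling as cells die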;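 also: 0% = neutral control median and -100% = staurosporine 10 µM control median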)

Measured: activity change, negative = cytotoxicity

O=C(NC[C@@H]1[C@@H](c2ccccc2)[C@H](CO)N1C(=O)C1CCC1)NC1CCCC1
inactive: all assays above

COc1ccc(N2CCN(C(=O)CSc3ncnc4c3cnn4-c3ccccc3C)CC2)cc1
inactive: all assays above

CNC(=O)CN(c1ccccc1)S(=O)(=O)c1ccc(F)cc1
inactive: all assays above

Cc1cccc(NC(=O)CN(C)C(=O)C2CCCC2)c1C
inactive: all assays above

C[C@@H]1CN([C@@H](C)CO)S(=O)(=O)c2ccc(C3=CCCC3)cc2O[C@@H]1CN(C)Cc1ccccc1F
inactive: all assays above

Cc1ccccc1N(CC(=O)NCCSC1CCCCC1)S(=O)(=O)c1ccccc1
inactive: all assays above

COCC#Cc1ccc2c(c1)O[C@H](CN(C)S(=O)(=O)c1ccc(OC)cc1)[C@H](C)CN([C@H](C)CO)S2(=O)=O
inactive: all assays above

C[C@H](CO)N1C[C@H](C)[C@H](CN(C)Cc2ccc(Cl)c(Cl)c2)Oc2c(NC(=O)Nc3ccccc3)cccc2C1=O
inactive: all assays above

COc1cccc(NC(=O)CN2CCN(S(=O)(=O)c3ccc(C(C)C)cc3)CC2)c1
inactive: all assays above

Fc1ccccc1CNC(=S)NCc1ccc(Cl)cc1
inactive: all assays above

CC(C)Sc1nc2ncnc(N)c2[nH]1
inactive: all assays above

Cc1cc(C)c(NC(=O)CN(C2CCCCC2)C2CCCCC2)c(C)c1
inactive: all assays above

CN1c2ccc(-c3ccc(F)cc3)cc2[C@H]2[C@H](CCN2S(=O)(=O)c2cccc(F)c2)[C@H]1CO
inactive: [1] | [2] | [3] 7.29% [at 6 µM]

O=C(Nc1ccc2ncccc2c1)c1ccccc1
inactive: all assays above

Cc1ccc(S(=O)(=O)N(C)C[C@H]2Oc3c(cccc3N(C)C)C(=O)N([C@@H](C)CO)C[C@H]2C)cc1
inactive: all assays above

Cc1c(Cl)cccc1NC(=O)C1NC(=O)CC1c1ccccc1 (stereo not given)
inactive: all assays above

COc1ccc(N(C)C(=O)c2cn(CC(C)C)c(=O)c3cc(OC)c(OC)cc23)c(OC)c1
inactive: all assays above

C[C@@H]1CN([C@@H](C)CO)C(=O)c2cc(-c3cncnc3)cnc2O[C@H]1CN(C)C(=O)CN1CCOCC1
inactive: all assays above

CC(C)NC(=O)Nc1ccc2c(c1)C(=O)N([C@H](C)CO)C[C@H](C)[C@H](CN(C)Cc1ccncc1)OCCCC[C@H](C)O2
inactive: all assays above

CCC(C)(C(=O)Nc1ccccc1C)N(C(=O)CNC(C)=O)c1ccccc1C (stereo not given)
inactive: all assays above

Cc1ccccc1OCC(=O)NCc1ccccc1
inactive: all assays above

CCN(CC)CC(=O)N(CC(=O)Nc1c(C)cc(C)cc1C)C1CCCCC1
inactive: all assays above

Cc1ccccc1-n1ncc2c(SCC(=O)N3c4ccccc4CC3C)ncnc21 (stereo not given)
inactive: all assays above

COCCNC(=O)C[C@H]1C=C[C@H](NS(=O)(=O)c2ccc(C)cc2)[C@@H](CO)O1
inactive: all assays above

Fc1cccc(CCN2C(=S)NC[C@@H]2Cc2ccccc2)c1
inactive: all assays above

C[C@H](CO)N1C[C@H](C)[C@H](CN(C)CC2CCCCC2)Oc2c(NS(C)(=O)=O)cccc2C1=O
inactive: all assays above

CCOC(=O)CNC(=O)CSc1ncnc2c1cnn2-c1ccccc1
inactive: all assays above

CC(C)NC(=O)N(C)C[C@@H]1Oc2c(NC(=O)C3CCCCC3)cccc2C(=O)N([C@@H](C)CO)C[C@@H]1C
inactive: [1] | [2] 11.5% [at 6 µM] | [3]

Cc1ccc(NC(=O)C(=O)NCCCN2CCCC2=O)c(C)c1
inactive: all assays above

CCN(C(=O)CSc1ncnc2c1cnn2-c1ccccc1)C1CCS(=O)(=O)C1 (stereo not given)
inactive: all assays above

CCc1ccccc1NC(=O)C1NC(=O)CC1c1ccccc1 (stereo not given)
inactive: all assays above

COc1cccc(S(=O)(=O)Nc2ccc3c(c2)OC[C@@H](C)NC[C@H](C)[C@@H](OC)CN(C)C3=O)c1
inactive: all assays above

O=C(c1cccs1)N1CCN(c2nc3ccccc3s2)CC1
inactive: all assays above

Fc1ccc(CNC(=S)NCc2cccc(Cl)c2)cc1
inactive: all assays above

O=C(CSc1ncnc2c1cnn2-c1ccccc1)NCC1CCCO1 (stereo not given)
inactive: all assays above

CC(C)c1ccc(OCC(=O)NC(C)c2ccccc2)cc1 (stereo not given)
inactive: all assays above

Cc1ccc(S(=O)(=O)N2CC[C@@H]3[C@H](CO)Nc4ccc(-c5ccccc5F)cc4[C@@H]32)cc1
inactive: all assays above

CCNC(=O)CN(c1ccccc1)S(=O)(=O)c1ccc(Cl)cc1
inactive: all assays above

CCc1ccc(C(=O)NC(=S)Nc2ccccc2N2CCOCC2)cc1
inactive: all assays above

C[C@@H]1CN([C@H](C)CO)C(=O)c2ccccc2-c2ccccc2CO[C@H]1CN(C)S(=O)(=O)c1cccc(C#N)c1
inactive: all assays above

C#CCN(C(=O)c1ccc(OC2CCN(C(=O)CCOC)CC2)cc1)C1CCCCC1
inactive: all assays above

Cc1ccccc1NC(=O)C1CCC(=O)N1 (stereo not given)
inactive: all assays above

O=C(NC(=S)Nc1ccccc1[N+](=O)[O-])c1ccccc1
inactive: all assays above

CC(NC(=O)COc1ccccc1C(C)(C)C)c1ccccc1 (stereo not given)
inactive: all assays above

O=C(CN(c1ccc(F)cc1)S(=O)(=O)c1ccccc1)NCCSC1CCCCC1
inactive: all assays above

COc1cccc(S(=O)(=O)Nc2ccc3c(c2)[C@H]2C[C@@H](CC(=O)NC4CCCCC4)O[C@@H](CO)[C@H]2O3)c1
inactive: all assays above

COc1ccc(C2CC(c3cccs3)=NN2C(=O)c2ccco2)cc1OC (stereo not given)
inactive: all assays above

O=C(c1cccc(F)c1)N1C[C@H]2[C@@H](c3ccccc31)[C@@H](CO)N2Cc1cocn1
inactive: all assays above

Cc1ccccc1OCC(=O)NC(C)c1ccccc1 (stereo not given)
inactive: all assays above

Cc1ccc(NC(=O)C2(N3CCC3=O)CCCCC2)cc1
inactive: all assays above

C[C@@H]1CN([C@H](C)CO)C(=O)Cc2cc(NC(=O)CCCCCC(=O)Nc3ccccc3N)ccc2O[C@H]1CN(C)C(=O)Nc1ccccc1
inactive: all assays above

O=C(CN(c1ccccc1)S(=O)(=O)c1ccccc1)Nc1ccc(F)cc1
inactive: all assays above

O=C(NC[C@H]1[C@H](c2ccccc2)[C@H](CO)N1C(=O)Cc1cccnc1)C1CCC1
inactive: all assays above

O=C(NC(=S)Nc1ccccc1N1CCOCC1)c1ccccc1F
inactive: all assays above

S=C(NCCc1cccc(Cl)c1)NC1CCCCC1
inactive: all assays above

CCOc1ccc(C(=O)NC(=S)Nc2ccccc2N2CCCCC2)cc1[N+](=O)[O-]
inactive: all assays above

CCc1ccc(NC(=O)[C@H](C)NC(=O)C2CCN(C(=O)[C@@H](N)C(C)C)CC2)cc1
inactive: all assays above

Cc1ccc(/C=C2\SC(=S)N(NS(=O)(=O)c3ccc(C)cc3)C2=O)cc1
inactive: all assays above

CCN(CC)C(=O)CSc1ncnc2c1cnn2-c1ccccc1
inactive: all assays above

N#C[C@H]1[C@@H](c2ccccc2)[C@@H](CO)N1C(=O)Cc1ccccc1
inactive: all assays above
